Records with an inconclusive call do not appear. A call without a number means that no potency is given here. The source made the active and inactive calls. Calls follow the shape of the dose curve; as a rule, active = well fitted inhibition curve with a large enough effect; inconclusive = small, poorly fitted or top-dose-only effect; inactive = flat fitted curve, though single readings scatter.

Sequence of Phospholipid hydroperoxide glutathione peroxidase GPX4 (Homo sapiens) (P36969 whole entry, looked up): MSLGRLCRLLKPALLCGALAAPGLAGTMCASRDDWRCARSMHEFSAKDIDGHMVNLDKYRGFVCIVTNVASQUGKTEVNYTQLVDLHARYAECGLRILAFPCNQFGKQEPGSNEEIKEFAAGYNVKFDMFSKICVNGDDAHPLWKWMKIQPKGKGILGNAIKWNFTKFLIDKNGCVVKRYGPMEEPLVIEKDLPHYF

The target in this assay is Phospholipid hydroperoxide glutathione peroxidase GPX4 (Homo sapiens) (UniProt P36969). Kind of assay: Primary qHTS Assay for Inhibitors of Recombinant Selenoprotein Glutathione Peroxidase 4 (GPX4) (AID 1845192). Also: nearly all actives have a fitted effect of over 65% in size. Conditions: recombinant GPX4, GR-coupled NADPH fluorescence, 15 min; series mostly up to 50 µM. The gist of the method:
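NADPH consumption, followed by fluorescence at 340/450 nm between 0 and 15 min, reports GPX4 activity via coupled glutathione reductase (100 nM). Enzyme 200 nM was pre-exposed to compound 30 min; 0.5 mM cumene hydroperoxide and 1 mM GSH served as substrates.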
As for `CC(=O)Oc1cc(C)c(OC(C)=O)c2ccccc12`, the Potency result is “inactive”.

`COc1c2c(c(C)c3c1C(=O)OC3)OC1(C)CC(O)C3(O)C(C)(C)OC(=O)CCC3(C)C1C2` (centres undefined): the Potency result is “inactive”.

Consider `COC(=O)C1=C(C#N)NC(C)=C(C(=O)OC(C)C)C1c1cccc([N+](=O)[O-])c1` (centres undefined), for which the Potency result was “inactive”.

Regarding `NCCOCCOCCNC(=O)Cc1ccc(Nc2nc(NCc3ccc(F)cc3)nc(NCC3CCCCC3)n2)cc1`, the Potency entry was “inactive”.
